# A number with no mark means an inactive call. For part of these data: Entries with a potency or affinity are not part of this list. Active and inactive are the calls of the source.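 How the source made its calls, unless noted: active means primary screen activator hit with a dose response curve and TRPC4 channel activation at any tested dose; inactive means no activation, no dose response, or not a primary hit.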
# Assays:
# [1] = tested on: TRPC4 beta (transient receptor potential cation channel C4), mouse; assay: TRPC4 cation channel opening, retest – cell-based, Fluo4 calcium, HEK293 TRPC4beta/mu-opioid, duplicates, 10 µM, confirmation (AID 2426;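 active means fluorescence ratio normalized to control raised more than 50% in primary screen plus both repeat runs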); details: Fluo4 calcium fluorescence, at 10 µM; stronger effect = higher value
# [2] = tested on: transient receptor potential cation channel C4 beta (TRPC4), mouse; assay: TRPC4 cation channel opening, second retest – cell-based, second round, Fluo4, HEK293 TRPC4beta/mu-opioid, 1 µM, confirmation (AID 2461;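 active means primary screen active and over 50% activation in each of two duplicate runs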); details: Fluo4 calcium fluorescence, at 1 µM; stronger effect = higher value
# [3] = tested on: TRPC4 (transient receptor potential cation channel C4 beta), mouse; assay: potentiation of DAMGO EC20 TRPC4 response – cell-based, second round, Fluo-4, HEK293 TRPC4beta/mu-opioid, 1 µM, confirmation (AID 2554;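 active means primary screen hit whose fluorescence ratio, in both repeats, exceeds the weak agonist control mean by 3 SD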); details: DAMGO EC20, Fluo-4 calcium flux, at 1 µM; stronger effect = higher value
# [4] = tested on: TRPC4 beta (transient receptor potential cation channel C4), mouse; assay: potentiation of DAMGO EC20 TRPC4 response – cell-based, Fluo-4, HEK293 TRPC4beta/mu-opioid, confirmation (AID 2555;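 active means primary screen hit whose calcium fluorescence ratio, in both repeats, exceeds the weak agonist control mean by 3 SD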); details: DAMGO EC20, Fluo-4 calcium flux, at 10 µM; stronger effect = higher value
# [5] = biological target: Short transient receptor potential channel 4 (Mus musculus) (UniProt Q9QUQ5); assay: blockers of DAMGO-evoked TRPC4 calcium flux – cell-based, Fluo4, HEK293 TRPC4beta/mu-opioid, confirmation (AID 2636;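 active means calcium signal cut by more than 3 SD below the full-agonist control yet still positive, in both repeats and the earlier primary screen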); details: at 10 µM; stronger effect = higher value
# [6] = biological target: Short transient receptor potential channel 4 (Mus musculus) (UniProt Q9QUQ5); assay: blockers of DAMGO-evoked TRPC4 calcium flux – cell-based, second round, Fluo4, HEK293 TRPC4beta/mu-opioid, 1 µM, confirmation (AID 2637;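 active means calcium signal ratio cut to more than 3 SD under the fully stimulated control mean yet still positive, in both repeats and the primary screen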); details: at 1 µM; stronger effect = higher value
# [7] = biological target: Short transient receptor potential channel 4 (Mus musculus) (UniProt Q9QUQ5); assay: calcium entry via TRPC4 opening agents – cell-based, HEK293 TRPC4/mu-opioid, Fluo-4 calcium, dose response (AID 434937)
# [8] = biological target: Short transient receptor potential channel 4 (Mus musculus) (UniProt Q9QUQ5); assay: potentiation of DAMGO-evoked TRPC4 calcium signal – cell-based, HEK293 TRPC4/mu-opioid, Fluo-4 calcium, EC20 DAMGO, dose response (AID 434941;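 active means earlier screen potentiator hit that boosts the TRPC4 ion channel at some dose, with a dose response; inactive means no potentiation, no dose response, or not a prior hit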;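 further: calcium entry triggered by an EC20 dose of DAMGO at the co-expressed mu-opioid receptor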)
# [9] = biological target: Short transient receptor potential channel 4 (Mus musculus) (UniProt Q9QUQ5); assay: block of DAMGO-driven TRPC4 calcium entry – cell-based, HEK293 TRPC4/mu-opioid, Fluo-4 calcium, dose response (AID 434942;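 active means primary screen inhibitor hit that blocks the TRPC4 channel at some tested dose, yielding a dose curve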)
# [10] = biological target: Short transient receptor potential channel 6 (Mus musculus) (UniProt Q61143); assay: TRPC6 blockade by TRPC4 inhibitor hits – cell-based, HEK293, membrane potential dye, duplicate, selectivity assay for TRPC4 inhibitor project, confirmation (AID 434948;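 active means active in primary screen and both duplicates, each dropping signal beyond three positive-control SD with fluorescence still positive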); details: HEK293 TRPC6, membrane potential dye fluorescence, at 10 µM, stimulated with maximal-effect acetylcholine; stronger effect = higher value
# [11] = biological target: Short transient receptor potential channel 6 (Mus musculus) (UniProt Q61143); assay: TRPC6 opening by TRPC4 activator hits – cell-based, HEK293, membrane potential dye, duplicate, selectivity assay for TRPC4 activator project, confirmation (AID 434950;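 active means membrane potential signal rise above negative control mean plus 3 SD in both duplicates, also active in the earlier TRPC4 screen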;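 on activation: 0% = buffer only wells and 100% = acetylcholine maximal-effect wells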); details: HEK293 TRPC6, membrane potential fluorescence, at 10 µM; activation: stronger effect = higher value; outcome: activation
# [12] = biological target: Short transient receptor potential channel 6 (Mus musculus) (UniProt Q61143); assay: positive modulators of mouse TRPC6 channel – HEK293 cells, membrane potential dye, duplicate, selectivity assay for TRPC4 potentiator project, confirmation (AID 434952;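 active means compound raising the membrane signal above positive-control mean plus 3 SD in both repeats, and a primary screen hit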); details: HEK293 TRPC6, membrane potential dye fluorescence, at 10 µM, maximal acetylcholine added after compound; stronger effect = higher value
# [13] = biological target: Short transient receptor potential channel 4 (Mus musculus) (UniProt Q9QUQ5); assay: calcium flux activators in TRPC4/5HT1a cells, counter-screen for TRPC4 activator project, cell-based, second counter screen, HEK293 TRPC4/5HT1a, Fluo-4 (AID 434977;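 active means calcium signal rise above buffer-control mean plus 5 SD in both duplicates, and also a hit in the primary screen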); details: Fluo-4 calcium flux, at 10 µM; stronger effect = higher value
# [14] = serotonin-gated TRPC4 signal block – cell-based, second counter screen, HEK293 TRPC4/5HT1a, Fluo-4, counter-screen for TRPC4 inhibitor project, confirmation (AID 434978;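 active means primary screen active whose calcium signal fell more than 3 SD beyond the full-serotonin control mean in both duplicate plates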;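 on outcome: serotonin given first at submaximal then at maximal dose after compound preincubation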); details: Fluo-4 calcium flux, at 10 µM, serotonin added to trigger calcium flux; stronger effect = higher value
# [15] = tested on: TRPC4 (mouse), co-expressed with 5HT1a in HEK293; assay: enhancement of serotonin-evoked TRPC4 response – cell-based, second counter screen, HEK293 TRPC4/5HT1a, Fluo-4, counter-screen for TRPC4 potentiator project, confirmation (AID 434979;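 active means signal rise over 3 SD above mean of control wells given weak agonist, in both repeats and first screen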); details: Fluo-4 calcium flux, at 10 µM, serotonin added at its EC20 dose; stronger effect = higher value
# [16] = nonspecific calcium rise without TRPC4 – cell-based, HEK293 mu-opioid receptor line, counter-screen for TRPC4 activator project, confirmation (AID 449723;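 active means hit in primary screen, with calcium signal over 5 SD above buffer well mean in both duplicates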;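 further: counter screen cells carry the mu-opioid receptor alone and lack TRPC4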); details: HEK293 mu-opioid cells, Fluo-4 calcium fluorescence, at 10 µM; stronger effect = higher value
# [17] = nonspecific potentiation of DAMGO calcium response – cell-based, HEK293 mu-opioid receptor line, counter-screen for TRPC4 allosteric potentiator project, confirmation (AID 449724;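 active means calcium signal rise more than 3 SD above the low-dose agonist control mean, in both duplicate plates and the primary screen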); details: HEK293 mu-opioid receptor cells, Fluo-4 calcium flux, at 10 µM, compound added before EC20 DAMGO stimulus; stronger effect = higher value
# Short transient receptor potential channel 6 (Mus musculus), sequence (Q61143 whole entry, looked up): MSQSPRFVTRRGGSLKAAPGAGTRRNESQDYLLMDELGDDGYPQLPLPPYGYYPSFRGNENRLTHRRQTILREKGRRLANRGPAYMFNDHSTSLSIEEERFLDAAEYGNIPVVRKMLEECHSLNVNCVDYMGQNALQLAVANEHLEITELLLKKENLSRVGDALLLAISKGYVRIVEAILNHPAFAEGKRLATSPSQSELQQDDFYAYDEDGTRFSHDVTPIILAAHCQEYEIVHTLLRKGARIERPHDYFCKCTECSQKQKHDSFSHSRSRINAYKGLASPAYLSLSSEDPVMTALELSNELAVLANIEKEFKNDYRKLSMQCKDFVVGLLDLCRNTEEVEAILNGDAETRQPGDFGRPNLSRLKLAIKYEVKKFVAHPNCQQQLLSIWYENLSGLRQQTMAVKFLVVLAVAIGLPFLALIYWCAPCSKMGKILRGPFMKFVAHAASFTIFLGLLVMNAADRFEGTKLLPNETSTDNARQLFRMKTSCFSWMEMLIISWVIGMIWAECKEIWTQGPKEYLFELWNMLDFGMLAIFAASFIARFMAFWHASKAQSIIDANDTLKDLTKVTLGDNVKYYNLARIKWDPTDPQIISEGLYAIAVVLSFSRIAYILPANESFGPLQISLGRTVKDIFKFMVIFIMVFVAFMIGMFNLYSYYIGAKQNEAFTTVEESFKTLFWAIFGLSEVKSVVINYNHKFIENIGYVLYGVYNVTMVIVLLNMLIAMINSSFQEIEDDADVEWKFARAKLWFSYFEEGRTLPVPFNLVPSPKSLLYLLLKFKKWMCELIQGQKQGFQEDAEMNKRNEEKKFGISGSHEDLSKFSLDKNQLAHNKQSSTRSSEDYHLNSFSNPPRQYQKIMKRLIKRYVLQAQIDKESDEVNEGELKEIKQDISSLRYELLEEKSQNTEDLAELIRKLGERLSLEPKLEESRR
# Short transient receptor potential channel 4 (Mus musculus), sequence (Q9QUQ5 whole entry, looked up): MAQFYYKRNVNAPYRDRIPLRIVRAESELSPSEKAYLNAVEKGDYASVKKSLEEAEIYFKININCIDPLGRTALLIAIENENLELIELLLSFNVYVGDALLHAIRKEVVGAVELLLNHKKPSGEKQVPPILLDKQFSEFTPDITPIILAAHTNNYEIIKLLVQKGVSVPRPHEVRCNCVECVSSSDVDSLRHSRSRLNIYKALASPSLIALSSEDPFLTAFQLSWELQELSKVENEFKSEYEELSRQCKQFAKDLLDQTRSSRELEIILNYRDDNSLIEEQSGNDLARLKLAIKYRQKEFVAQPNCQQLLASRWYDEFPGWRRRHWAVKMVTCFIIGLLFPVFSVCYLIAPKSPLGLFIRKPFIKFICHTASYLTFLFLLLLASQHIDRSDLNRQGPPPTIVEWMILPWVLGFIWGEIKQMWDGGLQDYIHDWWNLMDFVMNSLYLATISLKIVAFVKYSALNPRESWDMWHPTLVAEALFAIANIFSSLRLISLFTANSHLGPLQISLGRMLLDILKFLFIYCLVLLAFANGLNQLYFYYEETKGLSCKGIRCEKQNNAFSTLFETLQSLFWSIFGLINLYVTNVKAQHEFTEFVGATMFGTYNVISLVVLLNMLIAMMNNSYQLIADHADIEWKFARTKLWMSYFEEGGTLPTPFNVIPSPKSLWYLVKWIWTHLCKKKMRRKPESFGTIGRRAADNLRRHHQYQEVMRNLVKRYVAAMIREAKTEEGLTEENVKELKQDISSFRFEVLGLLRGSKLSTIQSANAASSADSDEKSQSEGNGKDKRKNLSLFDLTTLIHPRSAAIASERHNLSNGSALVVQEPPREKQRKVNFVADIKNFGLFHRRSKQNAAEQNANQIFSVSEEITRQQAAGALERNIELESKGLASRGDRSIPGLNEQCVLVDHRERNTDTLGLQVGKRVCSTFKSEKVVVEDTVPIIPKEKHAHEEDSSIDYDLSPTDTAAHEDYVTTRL
smiles,measurement,setting,value
O=C(CN1CCCCC1)Nc1ccccc1Oc1ccccc1,outcome,[1],inactive
same,outcome,[2],inactive
same,outcome,[3],inactive
same,outcome,[4],inactive
same,inhibition,[5],92% (active)
same,outcome,[6],inactive
same,outcome,[7],inactive
same,outcome,[8],inactive
same,outcome,[9],inactive
same,inhibition,[10],33.5% (active)
same,outcome,[11],inactive
same,outcome,[12],inactive
same,outcome,[13],inactive
same,inhibition,[14],31.5% (active)
same,outcome,[15],inactive
same,outcome,[16],inactive
same,outcome,[17],inactive
CCn1c(NCc2ccco2)nc2ccccc21,outcome,[1],inactive
same,outcome,[2],inactive
same,outcome,[3],inactive
same,potentiation,[4],8% (active)
same,outcome,[5],inactive
same,outcome,[6],inactive
same,outcome,[7],inactive
same,outcome,[8],inactive
same,outcome,[9],inactive
same,outcome,[10],inactive
same,outcome,[11],inactive
same,outcome,[12],inactive
same,outcome,[13],inactive
same,outcome,[14],inactive
same,potentiation,[15],12.3% (active)
same,outcome,[16],inactive
same,outcome,[17],inactive
OC(CNCC1CCCO1)Cn1c2ccc(Br)cc2c2cc(Br)ccc21 (stereo not given),outcome,[1],inactive
same,outcome,[2],inactive
same,outcome,[3],inactive
same,outcome,[4],inactive
same,outcome,[5],inactive
same,outcome,[6],inactive
same,outcome,[7],inactive
same,outcome,[8],inactive
same,outcome,[9],inactive
same,outcome,[10],inactive
same,outcome,[11],inactive
same,outcome,[12],inactive
same,outcome,[13],inactive
same,outcome,[14],inactive
same,potentiation,[15],45.1% (active)
same,outcome,[16],inactive
same,outcome,[17],inactive
Cn1c(=O)cc(OCCCC(=O)NCCCN2CCN(Cc3ccccc3)CC2)c2ccccc21,outcome,[1],inactive
same,outcome,[2],inactive
same,potentiation,[3],19% (active)
same,potentiation,[4],19% (active)
same,outcome,[5],inactive
same,outcome,[6],inactive
same,outcome,[7],inactive
same,outcome,[8],inactive
same,outcome,[9],inactive
same,outcome,[10],inactive
same,outcome,[11],inactive
same,outcome,[12],inactive
same,outcome,[13],inactive
same,outcome,[14],inactive
same,potentiation,[15],21% (active)
same,outcome,[16],inactive
same,outcome,[17],inactive
COC(=O)C(CC(=O)Nc1cc(C)ccc1C)Nc1ccccc1OC (stereo not given),outcome,[1],inactive
same,outcome,[2],inactive
same,outcome,[3],inactive
same,outcome,[4],inactive
same,outcome,[5],inactive
same,outcome,[6],inactive
same,outcome,[7],inactive
same,outcome,[8],inactive
same,outcome,[9],inactive
same,outcome,[10],inactive
same,activation,[11],40.5% (active)
same,outcome,[12],inactive
same,outcome,[13],inactive
same,outcome,[14],inactive
same,outcome,[15],inactive
same,outcome,[16],inactive
same,outcome,[17],inactive
O=C(O)c1nn(CC(=O)N2CCN(c3ncc(C(F)(F)F)cc3Cl)CC2)c(=O)c2ccccc12,outcome,[1],inactive
same,outcome,[2],inactive
same,outcome,[3],inactive
same,outcome,[4],inactive
same,outcome,[5],inactive
same,outcome,[6],inactive
same,outcome,[7],inactive
same,outcome,[8],inactive
same,outcome,[9],inactive
same,outcome,[10],inactive
same,outcome,[11],inactive
same,outcome,[12],inactive
same,outcome,[13],inactive
same,outcome,[14],inactive
same,outcome,[15],inactive
same,outcome,[16],inactive
same,outcome,[17],inactive
Cc1ccc(C)c(OCCCCN2CCNCC2)c1C,outcome,[1],inactive
same,outcome,[2],inactive
same,outcome,[3],inactive
same,potentiation,[4],9% (active)
same,outcome,[5],inactive
same,outcome,[6],inactive
same,outcome,[7],inactive
same,outcome,[8],inactive
same,outcome,[9],inactive
same,outcome,[10],inactive
same,outcome,[11],inactive
same,outcome,[12],inactive
same,outcome,[13],inactive
same,outcome,[14],inactive
same,potentiation,[15],29.4% (active)
same,outcome,[16],inactive
same,outcome,[17],inactive
CCOC(=O)C(CCCCCOc1ccc([N+](=O)[O-])cc1)C(=O)OCC,outcome,[1],inactive
same,outcome,[2],inactive
same,outcome,[3],inactive
same,potentiation,[4],10% (active)
same,outcome,[5],inactive
same,outcome,[6],inactive
same,outcome,[7],inactive
same,outcome,[8],inactive
same,outcome,[9],inactive
same,outcome,[10],inactive
same,outcome,[11],inactive
same,outcome,[12],inactive
same,outcome,[13],inactive
same,outcome,[14],inactive
same,outcome,[15],inactive
same,outcome,[16],inactive
same,outcome,[17],inactive
COc1ccccc1N1CCN(c2ncc(C(=O)N3CCN(c4cccc(Cl)c4)CC3)c3ccccc23)CC1,outcome,[1],inactive
same,outcome,[2],inactive
same,outcome,[3],inactive
same,outcome,[4],inactive
same,outcome,[5],inactive
same,outcome,[6],inactive
same,outcome,[7],inactive
same,outcome,[8],inactive
same,outcome,[9],inactive
same,outcome,[10],inactive
same,outcome,[11],inactive
same,outcome,[12],inactive
same,outcome,[13],inactive
same,outcome,[14],inactive
same,potentiation,[15],13.4% (active)
same,outcome,[16],inactive
same,outcome,[17],inactive
CCOC(=O)CC(NS(=O)(=O)c1ccc(OC)c(C)c1)c1cccc([N+](=O)[O-])c1 (stereo not given),outcome,[1],inactive
same,outcome,[2],inactive
same,outcome,[3],inactive
same,outcome,[4],inactive
same,outcome,[5],inactive
same,outcome,[6],inactive
same,outcome,[7],inactive
same,outcome,[8],inactive
same,outcome,[9],inactive
same,outcome,[10],inactive
same,outcome,[11],inactive
same,outcome,[12],inactive
same,outcome,[13],inactive
same,outcome,[14],inactive
same,outcome,[15],inactive
same,outcome,[16],inactive
same,outcome,[17],inactive
Cc1cc(NC(=O)CCN2CCN(Cc3ccccc3)CC2)ccc1Br,outcome,[1],inactive
same,outcome,[2],inactive
same,potentiation,[3],18% (active)
same,outcome,[4],inactive
same,outcome,[5],inactive
same,outcome,[6],inactive
same,outcome,[7],inactive
same,outcome,[8],inactive
same,outcome,[9],inactive
same,outcome,[10],inactive
same,outcome,[11],inactive
same,outcome,[12],inactive
same,outcome,[13],inactive
same,outcome,[14],inactive
same,outcome,[15],inactive
same,outcome,[16],inactive
same,outcome,[17],inactive
OC(CNCCC(c1ccccc1)c1ccccc1)COc1ccccc1 (stereo not given),outcome,[1],inactive
same,outcome,[2],inactive
same,outcome,[3],inactive
same,outcome,[4],inactive
same,outcome,[5],inactive
same,outcome,[6],inactive
same,outcome,[7],inactive
same,outcome,[8],inactive
same,outcome,[9],inactive
same,outcome,[10],inactive
same,outcome,[11],inactive
same,outcome,[12],inactive
same,outcome,[13],inactive
same,outcome,[14],inactive
same,outcome,[15],inactive
same,outcome,[16],inactive
same,outcome,[17],inactive
O=C(O)c1ccc(N2CCN(C(c3ccccc3)c3ccccc3)CC2)c([N+](=O)[O-])c1,outcome,[1],inactive
same,outcome,[2],inactive
same,outcome,[3],inactive
same,outcome,[4],inactive
same,outcome,[5],inactive
same,outcome,[6],inactive
same,outcome,[7],inactive
same,outcome,[8],inactive
same,outcome,[9],inactive
same,outcome,[10],inactive
same,outcome,[11],inactive
same,outcome,[12],inactive
same,outcome,[13],inactive
same,outcome,[14],inactive
same,outcome,[15],inactive
same,outcome,[16],inactive
same,outcome,[17],inactive
Cc1ccc(CS(=O)(=O)CCC(=O)NCCC2=CCCCC2)cc1,outcome,[1],inactive
same,outcome,[2],inactive
same,potentiation,[3],14% (active)
same,outcome,[4],inactive
same,outcome,[5],inactive
same,outcome,[6],inactive
same,outcome,[7],inactive
same,outcome,[8],inactive
same,outcome,[9],inactive
same,outcome,[10],inactive
same,outcome,[11],inactive
same,outcome,[12],inactive
same,outcome,[13],inactive
same,outcome,[14],inactive
same,potentiation,[15],18.2% (active)
same,outcome,[16],inactive
same,outcome,[17],inactive
O=C(c1ccccc1F)N1CCN(c2ccc([N+](=O)[O-])cc2-n2cccc2)CC1,outcome,[1],inactive
same,outcome,[2],inactive
same,outcome,[3],inactive
same,potentiation,[4],20% (active)
same,outcome,[5],inactive
same,outcome,[6],inactive
same,outcome,[7],inactive
same,outcome,[8],inactive
same,outcome,[9],inactive
same,outcome,[10],inactive
same,outcome,[11],inactive
same,outcome,[12],inactive
same,outcome,[13],inactive
same,outcome,[14],inactive
same,potentiation,[15],17.1% (active)
same,outcome,[16],inactive
same,outcome,[17],inactive
